From PubChem BioAssay
In the library only some 11% were active in any assay of this set; here they are far more common.
G9a block = qHTS Assay for Inhibitors of Histone Lysine Methyltransferase G9a; G9a H3K9 monomethylation, AlphaScreen, 2 h; Potency, µM (series often up to 102 µM), without a hit: at the highest dose activity, negative = inhibition, usual class: inhibitors; AID 504332, 2011; 350,000 compounds, 8.8% hits; note: potency is the fitted concentration of half-maximal effect; % is set by controls: 0 for no effect and ±100 for the full control effect; nearly all actives have a fitted effect of over 75% in size
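Signal arises when biotinylated H3K9 peptide, once monomethylated, bridges streptavidin donor and antibody-captured acceptor beads. Enzyme at 20 nM was preincubated 15 min with test compounds; peptide 500 nM and SAM 20 uM then reacted for 2 h.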
HP1b chromo inh = HTS for Inhibitors of HP1-beta Chromodomain Interactions with Methylated Histone Tails. AlphaScreen HP1-beta / biotin-H3K9me3 peptide binding. Potency, µM (top dose mostly 114 µM), for the others: top-dose activity change, negative = inhibition, most hits filed as inhibitors. 390,000 compounds, 0.56% hits. AID 540317, 2011; note: potency is the fitted concentration of half-maximal effect; nearly all actives have a fitted effect of over 70% in size
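AlphaScreen: HP1-beta (50 nM) preformed 30 min with biotin-H3(1-18)K9me3 peptide (50 nM) in PBS pH 7.4, 0.01% Tween-20. Compound added for 30 min at RT, then streptavidin donor/nickel chelate acceptor beads (10 ug/mL) for 30 min.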
JMJD2A Tudor = qHTS Assay for Inhibitors of JMJD2A-Tudor Domain. AlphaScreen JMJD2A-Tudor / H3K4me3 peptide binding. Lysine-specific demethylase 4A (Homo sapiens), O75164. 390,000 compounds, 4.4% hits. AID 504339, 2011. Potency, µM (doses to about 114 µM), for inactives: at the top dose activity change, negative = inhibition, usual class: inhibitors; note: potency is the fitted concentration of half-maximal effect; % is set by controls: 0 for no effect and ±100 for the full control effect; nearly all actives have a fitted effect of over 50% in size
PI5P4K alpha inh = qHTS for Inhibitors of phosphatidylinositol 5-phosphate 4-kinase (PI5P4K). PI5P4Kalpha enzyme, ADP-Glo luminescence, 60 min; hits give low values. AID 652105, 2013. 330,000 compounds, 1.2% hits. max response, %. Phosphatidylinositol 5-phosphate 4-kinase type-2 alpha (Homo sapiens), P48426; active = max response of -50% or lower; inconclusive = between -30% and -50%; inactive = -30% or higher; note: value at the top dose of about 77 µM; % is set by controls: 0 for no effect and ±100 for the full control effect
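Controls without substrate or without enzyme flank wells where PI5P4Kalpha converts substrate using 5 microM ATP (final). Incubation lasts 60 minutes at room temperature; ADP formed is read by ADP-Glo luminescence.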
BAZ2B inh = qHTS Assay for Inhibitors of BAZ2B; Bromodomain adjacent to zinc finger domain protein 2B (Homo sapiens), Q9UIF8; AlphaScreen BAZ2B-H3K14Ac peptide displacement; Potency, µM (titrated, usually from 114 µM), for inactives: at the highest dose activity change, negative = inhibition, actives largely listed as inhibitors; 360,000 compounds, 4.4% hits; AID 504333, 2011; note: potency is the fitted concentration of half-maximal effect; % is set by controls: 0 for no effect and ±100 for the full control effect; nearly all actives have a fitted effect of over 60% in size
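AlphaScreen displacement: compounds (up to 110uM) incubated 30 min at room temperature with a preformed 50 nM BAZ2B/50 nM biotinylated H3K14Ac peptide complex in PBS pH 7.4 with Tween-20. Donor and acceptor beads at 10 ug/mL final added, 20 min light-protected before reading.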
L3MBTL1 inh = qHTS Assay for the Inhibitors of L3MBTL1. Lethal(3)malignant brain tumor-like protein 1 (Homo sapiens), Q9Y468. AlphaScreen L3MBTL1–H3K9me1 peptide binding. Potency, µM (doses to about 57.1 µM), inactives show at the top dose activity, negative = inhibition, most hits filed as inhibitors. 230,000 compounds, 0.66% hits. AID 485360, 2010; note: potency is the fitted concentration of half-maximal effect; % is set by controls: 0 for no effect and ±100 for the full control effect; nearly all actives have a fitted effect of over 60% in size
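AlphaScreen assay: L3MBTL1 (50 nM final) was preincubated 30 min at room temperature with biotinylated H3(1-15)K9me1 peptide (75 nM final), then 30 min with library compounds; streptavidin donor and nickel chelate acceptor beads (10 ug/mL final) added, 30 min dark.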
The depositor's hits bear a star; ? = inconclusive; · = not tested or not shown; ! = a repeat was not active; [ ] = dose if it differs, or a comment. Unless noted, calls come from the whole dose curve; as a rule, active = well fitted inhibition curve with a large enough effect; inconclusive = small, poorly fitted or top-dose-only effect; inactive = no such curve, though single readings can be large or run the other way.

SMILES	G9a block	HP1b chromo inh	JMJD2A Tudor	PI5P4K alpha inh	BAZ2B inh	L3MBTL1 inh
COc1ccc(/C=N/N=C(/N)N[N+](=O)[O-])c(OC)c1	19%[59 µM]	14%	-16%	-12	-1%	-3%
N[C@@H](Cc1ccc(N(CCCl)CCCl)cc1)C(=O)O	7.9µM*	25%	-27%	-6	-27%	-6%
C[C@]12CC[C@H]3[C@@H](C[C@H](F)C4=CC(=O)CC[C@@]43C)[C@@H]1CC[C@@H]2O	19%[59 µM]	·	·	·	·	·
COC(=O)NC(=S)Nc1ccccc1NC(=S)NC(=O)OC	·	5%	-24%	-4	·	·
COc1ccc(O)c(CN2CCCC(C(=O)c3sccc3C)C2)c1 (stereo unspecified)	50µM*	-22%	-28%[57.1 µM]	-11	?	-8%
Clc1ccc2c(c1)C(c1ccccc1Cl)=NCc1nnc(N3CCN(CCOc4ccccc4)CC3)n1-2	?	-8%	-31%	5	45µM*	-7%
Nc1c(C(=O)Nc2ccc(Br)cc2F)sc2nc3c(cc12)N1CCC3CC1	?	40%	?	·	-3%	·
Cc1ncc(CNC(=O)N(CCCl)N=O)c(N)n1	17µM*!	24%	-34%	1	-10%	8%
Cn1nc(-c2ccc(OCC(=O)N3CCN(Cc4ccccc4)CC3)cc2)c2ccccc2c1=O	19%[59 µM]	11%	?	0	-12%	10%
CSc1ncc(/C=C2/C(=O)NC(=O)N(c3ccc(C)cc3)C2=O)cn1	10µM*	-5%	-18%	?	-38%	-1%
CC(C)C[C@H]1C(=O)N2CCC[C@H]2[C@]2(O)O[C@](NC(=O)C3C=C4c5cccc6[nH]c(Br)c(c56)C[C@H]4N(C)C3)(C(C)C)C(=O)N12 (stereo partly specified)	·	-26%	?	1	·	·
CCOc1ccccc1CN1C2CCC1CC(c1ccc(C)cc1)C2 (stereo unspecified)	31%	70%	-3%	0	-6%	1%
Cc1cccc(N2C(=O)/C(=C/c3ccc(N4CCN(C)CC4)o3)C(=O)NC2=S)c1C	45µM*	-32%	?	-22	-63%	-11%
O=C(O)C(O)(c1ccccc1)C1CCCC1 (stereo unspecified)	25µM*	46%	1%	0	?	4%
C[C@]12C=CC(=O)C=C1CC[C@@H]1[C@@H]2CC[C@@]2(C)[C@H]1CC[C@]2(C)O	31%[59 µM]	·	·	·	·	·
CC(C)C[C@H]1C(=O)N2CCCC2[C@]2(O)O[C@](NC(=O)[C@@H]3C=C4c5cccc6[nH]c(Br)c(c56)C[C@H]4N(C)C3)(C(C)C)C(=O)N12 (stereo partly specified)	22µM*	·	·	·	·	·
CCn1cc(C(=O)N[C@@H](C)C(=O)OC)c(=O)c2cc3c(cc21)OCO3	43%	48%	-2%	4	3%	·
COc1cccc(CN2CCN(C(=O)Cc3ccccc3OC)CC2)c1	·	30%	-5%	1	-10%	·
CCN1CCN(Cc2ccc(C)cc2)CC1	?	36%	1%	·	-4%	3%
COc1ccc(C(=O)C(C)(C)NO)cc1	?	?	50µM*	3	?	-2%
Clc1ccc(CCC(Cn2ccnc2)Sc2c(Cl)cccc2Cl)cc1 (stereo unspecified)	?	-13%	25µM*	14	?	?
O=C1NC(=O)C(=Cc2csc3ccccc23)C(=O)N1	8.9µM*	8%	-11%	-73*	?	3%
C[C@@H](C1CC[C@@]2(O)C3=CC(=O)[C@@H]4C[C@@H](O)[C@@H](O)C[C@]4(C)[C@H]3CC[C@]12C)[C@H](O)CCC(C)(C)O (stereo partly specified)	·	64%	-6%	·	·	·
CCCCn1c(NS(=O)(=O)c2ccccc2)c(C(=O)OCC)c2nc3ccccc3nc21	?	67%	21%	-4	-31%	4.5µM*
COc1ccc(CN2Cc3cnnn3-c3ccccc3C2C#N)cc1 (stereo unspecified)	·	61%	1%	-10	·	·
SMILES	G9a block	HP1b chromo inh	JMJD2A Tudor	PI5P4K alpha inh	BAZ2B inh	L3MBTL1 inh
CC(N)c1cccc(Cl)c1Cl (stereo unspecified)	8%[59 µM]	·	·	·	·	·
CN1CCN(c2ccccc2NC(=O)c2ccc(-c3ccc(Cl)c(Cl)c3)o2)CC1	49%	-2%	50µM*	-3	-7%	·
COc1ccccc1N=c1scc(-c2ccc(S(=O)(=O)N3CCCC3)cc2)n1C	10µM*	?	?	·	8.9µM*	·
Cc1n[nH]c(C)c1CCCCOc1ccc([N+](=O)[O-])cc1	50µM*	18%	-15%	-3	-20%	2%
CC(=O)N1CC[N+](C)(C)CC1	-3%[59 µM]	·	·	·	·	·
ClC1=C(Cl)C2(Cl)C(CBr)CC1(Cl)C2(Cl)Cl (stereo unspecified)	0%[12.7 µM]	·	·	·	·	·
COc1cccc(C2=CC(c3cc(Br)ccc3F)n3nnnc3N2)c1 (stereo unspecified)	11µM*	64%	-10%	·	8%	·
NCCCP(=O)(O)CC1CCCCC1	40%[59 µM]	·	·	·	·	·
CC(=O)O[C@H]1CC[C@]2(C=O)C3CC[C@]4(C)[C@@H](C5=CC(=O)OC5)CC[C@]4(O)C3CC[C@]2(O)C1 (stereo partly specified)	·	21%	-8%	·	·	·
CCOc1ccccc1N1C(=O)NC(=O)/C(=C/c2ccc3c4c(cccc24)CC3)C1=O	27%[0.501 µM]	31%	79µM*	-64*	50µM*	-2%
C=CCC1C(=O)NC(=S)NC1=O	8.9µM*	-19%	89µM*	-63*	6%	·
O=C(O[C@@H]1Cc2c(O)cc(O)cc2O[C@@H]1c1cc(O)c(O)c(O)c1)c1cc(O)c(O)c(O)c1	1.8µM*	·	·	·	8.9µM*	·
N=C1/C(=C\c2ccc(OC(=O)c3ccccc3Cl)cc2)C(=O)N=C2SC(N3CCOCC3)=NN12	6%	-12%	50µM*	-67*	45µM*	·
CCCCN1C(=O)/C(=C\c2ccco2)C(=O)N(CCc2ccccc2)C1=O	32µM*	?	?	-82*	35µM*	?
N#Cc1ccc(CN2CC3(CCNCC3)C2)cc1	-4%[12.7 µM]	·	·	·	·	·
Brc1c(NC2=NCCN2)ccc2nccnc12	19µM*!	·	·	·	1%	-2%
O=C(Nc1ccc2c(c1)OCO2)c1cccn(Cc2ccc(F)cc2)c1=O	?	20%	-22%	·	?	·
COc1ccc(NC(=O)N2CC3(CCN(C(=O)Oc4ccccc4)CC3)C2)cc1	-9%[12.7 µM]	·	·	·	·	·
